Experimental data published in PubChem BioAssay (Tox21).
Results filed as inconclusive are left out. The source made the active and inactive calls. Unless noted, calls come from the whole dose curve; as a rule, active = well fitted curve in the direction sought with a large enough effect in the repeat runs; inconclusive = weak or mixed curves; inactive = no such curve, though single readings can be large; an effect the other way counts as inactive or inconclusive.

Assays:
[1] = qHTS assay to identify small molecule agonists of the peroxisome proliferator-activated receptor delta (PPARd) signaling pathway - cell viability counter screen (AID 743211); note: % is set by controls: 0 for no effect and ±100 for the full control effect; nearly all actives have a fitted effect of over 55% in size
Procedure, shortened: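 Following 5 h plating at 37 C and 5% CO2, PPARd UAS-bla HEK293H cells took up test compounds for 17 h. Viability was quantified by luminescence 30 min after CellTiter-Glo addition at room temperature.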

[2] = target: Peroxisome proliferator-activated receptor delta (Homo sapiens) (UniProt Q03181); assay: qHTS assay to identify small molecule agonists of the peroxisome proliferator-activated receptor delta (PPARd) signaling pathway (AID 743212; calls by dose curve; note: % is set by controls: 0 for no effect and ±100 for the full control effect)
Procedure, shortened: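 Cells expressing a UAS-driven beta-lactamase reporter (PPARd-bla HEK293H) were given test compounds after a 5 h settle and kept at 37 C. Reporter activity was then measured as FRET fluorescence using LiveBLAzer B/G substrate.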

[3] = qHTS assay to identify small molecule antagonists of the peroxisome proliferator-activated receptor delta (PPARd) signaling pathway - cell viability counter screen (AID 743213); note: % is set by controls: 0 for no effect and ±100 for the full control effect; nearly all actives have a fitted effect of over 50% in size
Procedure, shortened: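 PPARd-bla HEK293H cells were treated with compounds plus agonist L165041 (300 nM final) for 17 h at 37 C. Viability was then read in the same wells by CellTiter-Glo luminescence after 30 min at room temperature.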

[4] = target: Peroxisome proliferator-activated receptor delta (Homo sapiens) (UniProt Q03181); assay: qHTS assay to identify small molecule antagonists of the peroxisome proliferator-activated receptor delta (PPARd) signaling pathway (AID 743215; active = well fitted inhibition curve with a large enough effect in the signal ratio in the repeat runs, not every such curve was filed as active; the % refers to the signal ratio;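 note: cells stimulated with agonist L165041 at 300 nM final during compound exposure; series mostly up to about 62 µM; % is set by controls: 0 for no effect and ±100 for the full control effect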)
Procedure, shortened: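 Fluorescence from cleaved LiveBLAzer B/G FRET substrate (2 h, room temperature) reports PPARd-driven beta-lactamase in HEK293H UAS-bla cells. Cells had been treated 17 h at 37 C with compound plus 300 nM final L165041.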

[5] = target: Bile acid receptor (Homo sapiens) (UniProt Q96RI1); assay: qHTS assay to identify small molecule antagonists of the farnesoid-X-receptor (FXR) signaling pathway (AID 743217; active = well fitted inhibition curve with a large enough effect in the signal ratio in the repeat runs, not every such curve was filed as active; the % refers to the signal ratio; note: % is set by controls: 0 for no effect and ±100 for the full control effect)
Procedure, shortened: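 FRET fluorescence after 2 h room-temperature LiveBLAzer loading gives the readout. Prior step: FXR-bla HEK 293T cells, seeded and incubated 5 h, received test compounds plus 50 uM final CDCA for 16 h at 37 °C.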

[6] = qHTS assay to identify small molecule agonists of the farnesoid-X-receptor (FXR) signaling pathway - cell viability counter screen (AID 743218); note: % is set by controls: 0 for no effect and ±100 for the full control effect; nearly all actives have a fitted effect of over 45% in size
Procedure, shortened: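 Readout: CellTiter-Glo luminescence, 30 min RT, multiplexed after the FXR-bla FRET reading. HEK 293T FXR-UAS-bla cells received compound 5 h post-plating and were incubated 16 h at 37 C.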

[7] = target: Bile acid receptor (Homo sapiens) (UniProt Q96RI1); assay: qHTS assay to identify small molecule agonists of the farnesoid-X-receptor (FXR) signaling pathway (AID 743220; active = well fitted activation curve with a large enough effect in the signal ratio in the repeat runs, not every such curve was filed as active; the % refers to the signal ratio; note: % is set by controls: 0 for no effect and ±100 for the full control effect)
Procedure, shortened: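 FXR-UAS-bla HEK 293T cells carrying a UAS-driven beta-lactamase reporter were plated for 5 h at 37C/5% CO2, then exposed to DMSO-dissolved Tox21 10K compounds for 16 h at 37C. A LiveBLAzer B/G FRET substrate was loaded for 2 h at room temperature before fluorescence reading.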

[8] = qHTS assay to identify small molecule antagonists of the farnesoid-X-receptor (FXR) signaling pathway - cell viability counter screen (AID 743221; active = well fitted cell-killing curve with a large enough effect in the repeat runs, not every such curve was filed as active; note: % is set by controls: 0 for no effect and ±100 for the full control effect; nearly all actives have a fitted effect of over 50% in size)
Procedure, shortened: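 Compound effects on cell number were measured as CellTiter-Glo luminescence in HEK 293T cells expressing FXR-UAS-bla, after 16 h at 37 C with 50 uM CDCA (final).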

[9] = target: Vitamin D3 receptor (Homo sapiens) (UniProt P11473); assay: qHTS assay to identify small molecule agonists of the vitamin D receptor (VDR) signaling pathway (AID 743222; calls by dose curve; note: % is set by controls: 0 for no effect and ±100 for the full control effect)
Procedure, shortened: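 Following 4 h attachment at 37C, VDR-bla cells (2,000 per well) received DMSO-dissolved compounds or controls. After 16 h incubation, LiveBLAzer B/G FRET substrate was added and fluorescence read 2 h later at room temperature.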

[10] = target: Vitamin D3 receptor (Homo sapiens) (UniProt P11473); assay: qHTS assay to identify small molecule antagonists of the vitamin D receptor (VDR) signaling pathway (AID 743223; active = well fitted inhibition curve with a large enough effect in the signal ratio in the repeat runs, not every such curve was filed as active; the % refers to the signal ratio; note: % is set by controls: 0 for no effect and ±100 for the full control effect)
Procedure, shortened: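 Beta-lactamase activity in VDR-bla cells is measured by FRET substrate fluorescence (2 h, room temperature) after cells spend 16 h at 37C with test compound and 3 nM final 1alpha,25-dihydroxyvitamin D3.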

[11] = qHTS assay to identify small molecule agonists of the vitamin D receptor (VDR) signaling pathway - cell viability counter screen (AID 743224); note: series mostly up to about 63 µM; % is set by controls: 0 for no effect and ±100 for the full control effect; nearly all actives have a fitted effect of over 50% in size
Procedure, shortened: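 In parallel with the bla FRET readout, cytotoxicity toward VDR-bla cells after 16 h compound exposure was assessed by CellTiter-Glo, with luminescence recorded after a 30 min room-temperature incubation.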

[12] = qHTS assay to identify small molecule antagonists of the vitamin D receptor (VDR) signaling pathway - cell viability counter screen (AID 743225); note: % is set by controls: 0 for no effect and ±100 for the full control effect; nearly all actives have a fitted effect of over 50% in size
Procedure, shortened: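 In this counter screen, VDR-bla HEK 293T cells receive test compound plus 3 nM final calcitriol for 16 h at 37C. Room-temperature steps of 2 h with the beta-lactamase substrate, then 30 min with CellTiter-Glo, precede the luminescence read.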

[13] = qHTS assay to identify small molecule agonists of the NFkB signaling pathway (AID 1159509; active = well fitted curve in the direction sought with a large enough effect in the signal ratio in the repeat runs, not every such curve was filed as active; the % refers to the signal ratio)
Procedure, shortened: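 Agonist activity was read as beta-lactamase-driven FRET change (460 and 530 nm emission, 405 nm excitation) following 1.5 hr substrate loading at room temperature. Beforehand, ME-180 NFkB-bla reporter cells were treated with compounds for 5 hr at 37 C.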

[14] = qHTS assay to identify small molecule agonists of the NFkB signaling pathway - cell viability counter screen (AID 1159515; calls by dose curve; note: series mostly up to about 61 µM; % is set by controls: 0 for no effect and ±100 for the full control effect; nearly all actives have a fitted effect of over 55% in size)
Procedure, shortened: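 Plate 2,000 NFkB-bla ME-180 cells/well; incubate overnight. Add compounds, 5 hr at 37 C. Add FRET substrate, 1.5 hr RT. Add CellTiter-Glo, 30 min RT; read luminescence.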

[15] = qHTS assay to identify small molecule agonists of the endoplasmic reticulum stress response signaling pathway (AID 1159516; active = well fitted activation curve with a large enough effect in the signal ratio in the repeat runs, not every such curve was filed as active; the % refers to the signal ratio; note: % is set by controls: 0 for no effect and ±100 for the full control effect)
Procedure, shortened: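 Beta-lactamase expression from the ER stress response element in HeLa reporter cells is quantified with the LiveBLAzer B/G FRET substrate, read at 405 nm excitation after 2 hr at room temperature, following 5 hr compound treatment at 37 C.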

[16] = qHTS assay to identify small molecule agonists of the endoplasmic reticulum stress response signaling pathway - cell viability counter screen (AID 1159517; calls by dose curve)
Procedure, shortened: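 Cpd-treated ESRE-bla HeLa (5 hr, 37 C) → LiveBLAzer 2 hr RT → CellTiter-Glo 30 min RT → luminescence.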

[17] = qHTS assay to identify small molecule antagonists of the retinoid-related orphan receptor gamma (ROR-gamma) signaling pathway - cell viability counter screen (AID 1159520)
Procedure, shortened: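 Tet-on ROR gamma CHO cells (1,000/well) were plated 4 hr, given compounds in DMSO for 2 hr at 37 C, then induced with 1 uM final doxycycline for 16 hr. Viability was read as ATP by CellTiter-Glo luminescence after 30 min.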

[18] = target: Nuclear receptor ROR-gamma (Homo sapiens) (UniProt P51449); assay: qHTS assay to identify small molecule antagonists of the retinoid-related orphan receptor gamma (ROR-gamma) signaling pathway (AID 1159521)
Procedure, shortened: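 Screening format: cell-based luciferase reporter in CHO cells with doxycycline-inducible RORγ. Compound pre-exposure lasts 2 h, doxycycline is 1 uM final, induction runs 16 h at 37 C, and ONE-Glo luminescence is read.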

[19] = qHTS assay to identify small molecule agonists of the AP-1 signaling pathway - cell viability counter screen (AID 1159525; calls by dose curve; note: nearly all actives have a fitted effect of over 55% in size)
Procedure, shortened: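 Each titration point was normalised to DMSO and tetra n-octyl ammonium bromide controls. The read was Cell Titer Glo luminescence after 30 min at RT, following 5 h compound exposure of ME-180 AP-1-bla cells at 37 °C.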

[20] = qHTS assay to identify small molecule agonists of the AP-1 signaling pathway (AID 1159526; calls by dose curve; note: % is set by controls: 0 for no effect and ±100 for the full control effect)

Sequence of Bile acid receptor (Homo sapiens) (Q96RI1 whole entry, looked up): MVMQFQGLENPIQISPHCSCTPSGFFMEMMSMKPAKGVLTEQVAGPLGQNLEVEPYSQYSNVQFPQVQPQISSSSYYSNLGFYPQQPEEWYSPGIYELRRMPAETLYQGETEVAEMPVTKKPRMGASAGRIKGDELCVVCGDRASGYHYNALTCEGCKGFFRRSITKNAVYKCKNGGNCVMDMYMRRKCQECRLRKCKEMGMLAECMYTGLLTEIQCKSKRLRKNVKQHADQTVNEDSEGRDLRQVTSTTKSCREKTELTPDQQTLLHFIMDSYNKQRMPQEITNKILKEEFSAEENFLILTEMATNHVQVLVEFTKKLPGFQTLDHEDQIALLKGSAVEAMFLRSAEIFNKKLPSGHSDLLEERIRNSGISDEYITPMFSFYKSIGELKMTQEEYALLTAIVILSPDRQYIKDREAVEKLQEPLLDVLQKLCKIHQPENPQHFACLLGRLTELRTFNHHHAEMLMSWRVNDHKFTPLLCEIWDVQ
Sequence of Peroxisome proliferator-activated receptor delta (Homo sapiens) (Q03181 whole entry, looked up): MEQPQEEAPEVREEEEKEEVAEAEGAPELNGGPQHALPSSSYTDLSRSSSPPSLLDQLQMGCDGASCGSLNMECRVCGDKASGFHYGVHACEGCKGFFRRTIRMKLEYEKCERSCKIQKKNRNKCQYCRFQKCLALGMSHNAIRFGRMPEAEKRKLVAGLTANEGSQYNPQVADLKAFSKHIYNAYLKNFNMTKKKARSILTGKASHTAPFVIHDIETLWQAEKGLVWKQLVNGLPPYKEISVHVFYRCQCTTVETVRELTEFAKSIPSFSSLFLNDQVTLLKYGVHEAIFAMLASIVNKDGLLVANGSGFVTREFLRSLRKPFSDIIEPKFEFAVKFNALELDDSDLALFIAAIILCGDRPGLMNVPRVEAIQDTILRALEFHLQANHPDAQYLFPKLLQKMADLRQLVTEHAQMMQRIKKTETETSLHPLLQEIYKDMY
Sequence of Vitamin D3 receptor (Homo sapiens) (P11473 whole entry, looked up): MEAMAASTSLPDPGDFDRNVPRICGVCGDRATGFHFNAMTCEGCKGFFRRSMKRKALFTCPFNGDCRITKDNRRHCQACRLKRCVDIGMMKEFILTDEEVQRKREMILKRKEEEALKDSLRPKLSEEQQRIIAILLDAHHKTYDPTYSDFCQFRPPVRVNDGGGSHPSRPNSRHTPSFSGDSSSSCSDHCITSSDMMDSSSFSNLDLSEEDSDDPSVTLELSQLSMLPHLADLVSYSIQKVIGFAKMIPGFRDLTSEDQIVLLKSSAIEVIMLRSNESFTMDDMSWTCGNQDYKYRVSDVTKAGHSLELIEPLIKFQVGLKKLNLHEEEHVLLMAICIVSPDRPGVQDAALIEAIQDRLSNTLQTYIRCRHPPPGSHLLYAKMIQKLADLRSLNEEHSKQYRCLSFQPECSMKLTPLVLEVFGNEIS

CCCCOC(=O)[C@H](C)O
inactive: outcome [1] | outcome [2] | outcome [3] | outcome [4] | outcome [5] | outcome [6] | outcome [7] | outcome [8] | outcome [9] | outcome [10] | outcome [11] | outcome [12] | outcome [13] | outcome [14] | outcome [15] | outcome [16] | outcome [17] | outcome [18] | outcome [19] | outcome [20]

CC1(C)[C@H]2CC[C@](C)(C2)[C@H]1O
inactive: outcome [1] | outcome [2] | outcome [3] | outcome [4] | outcome [5] | outcome [6] | outcome [7] | outcome [8] | outcome [9] | outcome [10] | outcome [11] | outcome [13] | outcome [14] | outcome [15] | outcome [16] | outcome [17] | outcome [18] | outcome [19] | outcome [20]

Cc1ccc(N)cc1S(=O)(=O)O
inactive: outcome [1] | outcome [2] | outcome [3] | outcome [4] | outcome [5] | outcome [6] | outcome [7] | outcome [9] | outcome [11] | outcome [12] | outcome [13] | outcome [14] | outcome [15] | outcome [16] | outcome [17] | outcome [18] | outcome [19] | outcome [20]

N#Cc1ccccc1O
inactive: outcome [1] | outcome [2] | outcome [3] | outcome [4] | outcome [5] | outcome [6] | outcome [7] | outcome [8] | outcome [9] | outcome [10] | outcome [11] | outcome [12] | outcome [13] | outcome [14] | outcome [15] | outcome [16] | outcome [17] | outcome [18] | outcome [19] | outcome [20]

NCc1ccc(S(N)(=O)=O)cc1
inactive: outcome [1] | outcome [2] | outcome [3] | outcome [4] | outcome [5] | outcome [6] | outcome [7] | outcome [8] | outcome [9] | outcome [10] | outcome [11] | outcome [13] | outcome [14] | outcome [15] | outcome [16] | outcome [17] | outcome [18] | outcome [19] | outcome [20]

CCn1cc(C(=O)O)c(=O)c2cnc(N3CCCC3)nc21
inactive: activity change, negative = cytotoxicity [1] 3.01% [at 13.2 µM] | activation [2] -4.9% [at 13.2 µM] | viability change, negative = cytotoxic [3] -17.7% [at 13.7 µM] | ratio activity, negative = inhibition [4] -14.6% [at 13.7 µM] | activity change, negative = inhibition [5] 6.21% [at 13.2 µM] | viability change, negative = cytotoxic [6] -3.43% [at 13.2 µM] | activation [7] -0.921% [at 13.2 µM] | activity change, negative = cytotoxicity [11] 7.07% [at 13.2 µM] | viability change, negative = cytotoxic [12] -2.96% [at 6.95 µM] | activation [13] 0.219% [at 6.95 µM] | activity, negative = cytotoxic [14] -27.6% [at 6.95 µM] | activation [15] 1.19% [at 6.95 µM] | activity change, negative = cytotoxicity [16] -11.8% [at 6.95 µM] | activity, negative = cytotoxicity [17] 1.16% [at 8.39 µM] | activity change, negative = inhibition [18] 14.3% [at 8.39 µM] | viability change, negative = cytotoxic [19] 0.489% [at 6.97 µM] | activation [20] -6.77% [at 6.97 µM]

CC(=O)CCc1ccc(OC(C)=O)cc1
inactive: outcome [1] | outcome [2] | outcome [3] | outcome [4] | outcome [5] | outcome [6] | outcome [7] | outcome [8] | outcome [9] | outcome [10] | outcome [12] | outcome [13] | outcome [14] | outcome [15] | outcome [16] | outcome [17] | outcome [18] | outcome [19] | outcome [20]

C/C=C(\C)C(=O)OCCc1ccccc1
inactive: outcome [1] | outcome [2] | outcome [3] | outcome [4] | outcome [5] | outcome [6] | outcome [7] | outcome [11] | outcome [12] | outcome [13] | outcome [14] | outcome [15] | outcome [16] | outcome [17] | outcome [18] | outcome [19] | outcome [20]

Cc1cccc(Cl)c1
inactive: outcome [1] | outcome [2] | outcome [3] | outcome [4] | outcome [5] | outcome [6] | outcome [7] | outcome [8] | outcome [11] | outcome [12] | outcome [13] | outcome [14] | outcome [15] | outcome [16] | outcome [17] | outcome [18] | outcome [19] | outcome [20]

O=C(CCCl)NCCc1ccccc1
inactive: outcome [1] | outcome [2] | outcome [3] | outcome [4] | outcome [5] | outcome [6] | outcome [7] | outcome [8] | outcome [9] | outcome [10] | outcome [11] | outcome [12] | outcome [13] | outcome [14] | outcome [15] | outcome [16] | outcome [17] | outcome [18] | outcome [19] | outcome [20]

O=C(Cn1ccnc1[N+](=O)[O-])NCc1ccccc1
inactive: outcome [1] | outcome [2] | outcome [3] | outcome [4] | outcome [5] | outcome [6] | outcome [7] | outcome [8] | outcome [13] | outcome [14] | outcome [15] | outcome [16] | outcome [17] | outcome [18] | outcome [19] | outcome [20]

Cc1ccccc1C(N)=O
inactive: outcome [1] | outcome [2] | outcome [3] | outcome [4] | outcome [5] | outcome [6] | outcome [7] | outcome [11] | outcome [12] | outcome [13] | outcome [14] | outcome [15] | outcome [16] | outcome [17] | outcome [18] | outcome [19] | outcome [20]

OCC(O)CN1CCN(c2ccccc2)CC1 (stereo not given)
inactive: outcome [1] | outcome [2] | outcome [3] | outcome [4] | outcome [5] | outcome [6] | outcome [7] | outcome [8] | outcome [13] | outcome [14] | outcome [15] | outcome [16] | outcome [17] | outcome [18] | outcome [19] | outcome [20]

CC(C)Cn1cnc2c1c(=O)n(C)c(=O)n2C
inactive: outcome [1] | outcome [2] | outcome [3] | outcome [4] | outcome [5] | outcome [6] | outcome [7] | outcome [9] | outcome [10] | outcome [11] | outcome [12] | outcome [13] | outcome [14] | outcome [15] | outcome [16] | outcome [17] | outcome [18] | outcome [19] | outcome [20]
